Assay outcomes deposited in PubChem by several laboratories.
Compounds with a hit are over-represented: about 1.4% of the library has one in this group of screens.
A3A deaminase = APOBEC3A ssDNA deaminase inhibitors, primary screen, selectivity assay for APOBEC3G inhibitor project, biochemical, FAM/TAMRA oligo cleavage fluorescence; recombinant A3A, FAM/TAMRA ssDNA deamination fluorescence; inhibition, % at 20 µM; 0.41% of 330,000 active;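 active means at least 40% inhibition at 20 µM here, with at most 30% in a related deaminase screen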
A3G deaminase = APOBEC3G DNA deaminase inhibitors, primary screen, biochemical, fluorescence, single-stranded DNA substrate, uHTS. DNA dC->dU-editing enzyme APOBEC-3G (Homo sapiens), Q9HC16. recombinant A3G, ssDNA deamination FAM/TAMRA fluorescence. inhibition, % at 20 µM. 0.28% of 330,000 active;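 active means inhibition of at least 40% at 20 µM, with no more than 30% in the related APOBEC3A deaminase screen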
Target sequence (Q9HC16 whole entry, looked up): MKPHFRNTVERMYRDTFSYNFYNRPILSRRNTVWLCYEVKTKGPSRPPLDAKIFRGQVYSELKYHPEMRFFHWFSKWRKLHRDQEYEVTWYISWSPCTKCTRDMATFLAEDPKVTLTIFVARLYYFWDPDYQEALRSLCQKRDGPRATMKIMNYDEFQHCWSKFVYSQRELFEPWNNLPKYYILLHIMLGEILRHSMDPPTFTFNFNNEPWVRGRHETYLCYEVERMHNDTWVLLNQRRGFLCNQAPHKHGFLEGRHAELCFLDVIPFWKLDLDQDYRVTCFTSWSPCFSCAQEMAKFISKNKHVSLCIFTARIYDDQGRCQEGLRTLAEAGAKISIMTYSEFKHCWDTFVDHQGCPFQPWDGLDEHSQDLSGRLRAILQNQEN
LANA-H2B inh = blockers of LANA interaction with H2A/H2B – biochemical, FP readout, HTS, primary screen; cell-free LANA-H2A/H2B peptide, fluorescence polarization; inhibition, % (concentration not given with the values); 0.6% of 320,000 active; AID 2629, 2010; in the data active means inhibition mostly above about 10%, no sharp cut-off; inactive means mostly below about 6.7%
HDAC3 inhib = HDAC3 deacetylase inhibitors, primary screen, biochemical, fluorescence, cell-free homogeneous; recombinant HDAC3, fluorogenic peptide/trypsin coupled; inhibition, % at 8.3 µM; 0.15% of 320,000 active; AID 2718, 2010; in the data active means inhibition above about 26%, passing the limit was not always enough
Each line names hits and unclear results; the compound was inactive in the other large screens; ! = not confirmed by another sample.

CCOc1cccc(CNCCc2c(C)[nH]c3ccc(OC(F)(F)F)cc23)c1O	none
Cc1cnc(NC(=O)CN2CCCCC2)s1	none
CCN1C(=O)/C(=C/c2ccc(N(CC)CC)cc2OC)C(=O)NC1=S	none
CC(C)[C@H]1C(=O)N2CCC[C@H]2[C@]2(O)O[C@](NC(=O)[C@@H]3C=C4c5cccc6[nH]cc(c56)C[C@H]4N(C)C3)(C(C)C)C(=O)N12	LANA-H2B inh 11
C[C@@H]1CCC2[C@@H](C)C(=O)O[C@@H]3OC4(C)CCC1[C@@]23OO4 (stereo partly specified)	none
ClC(Cl)=C(c1ccc(Cl)cc1)c1ccc(Cl)cc1	none
C[C@]12CCC(=O)C=C1CC[C@@H]1C2CC[C@]2(C)C(=O)CCC12 (stereo partly specified)	none
COc1ccc(C)cc1NC1=NC(C)(C)CS1	none (no result: HDAC3 inhib)
CN1C[C@H](CO)C=C2c3cccc4[nH]cc(c34)C[C@H]21	none
C[C@]12CCC(=O)C=C1CC[C@@H]1[C@@H]2CC[C@]2(C)C(=O)CC[C@@H]12	LANA-H2B inh 16!
COc1ccccc1Cn1c(SCC(=O)C(C)(C)C)nc2cc(C(=O)N3CCC4(CC3)OCCO4)ccc2c1=O	LANA-H2B inh 12
CC(C)[C@@]1(NC(=O)[C@@H]2C[C@@H]3c4cccc5[nH]cc(c45)C[C@H]3N(C)C2)O[C@@]2(O)[C@@H]3CCCN3C(=O)[C@H](Cc3ccccc3)N2C1=O	LANA-H2B inh 16
CC1=NCCc2c1[nH]c1cc(O)ccc21	LANA-H2B inh 142
CCOC(=O)C1=C(N)Oc2cc(C)oc(=O)c2C12C(=O)N1c3c(cccc32)C(C)CC1(C)C (stereo unspecified)	LANA-H2B inh 33
Cc1cccc(NP(=O)(Oc2ccccc2F)Oc2ccccc2F)c1	none (no result: A3A deaminase, A3G deaminase, LANA-H2B inh)
O=C(O)c1cc[c]([Hg][Cl])cc1	HDAC3 inhib 95
CC(C)CC(C)N (stereo unspecified)	LANA-H2B inh 45
CCOP(=O)(OCC)c1ccc(OP(=O)(c2cccc([N+](=O)[O-])c2)c2cccc([N+](=O)[O-])c2)cc1	HDAC3 inhib 57
CC(=O)Nc1cc(C(=O)N2CCC3(CC2)OCCO3)ccc1Sc1ccc(F)cc1	LANA-H2B inh 29
O=C(c1ccc(Cl)cc1)C1CCCN(C2CCSCC2)C1 (stereo unspecified)	none
COc1nc(C)nc(NC(=O)NS(=O)(=O)c2ccccc2Cl)n1	none
O=C(c1ccc2c(=O)n(Cc3ccc4c(c3)OCO4)c(=S)[nH]c2c1)N1CCC2(CC1)OCCO2	LANA-H2B inh 57
Cc1ccccc1OCCCn1cc(C(=O)C(=O)N2CCOCC2)c2ccccc21	none
CC(C)COC(=O)c1ccccc1C(=O)OCC(C)C	none
Cc1ccc(NP(=O)(Oc2ccccc2F)Oc2ccccc2F)cc1C	HDAC3 inhib 30 (no result: A3A deaminase, A3G deaminase, LANA-H2B inh)
C[CH2][Hg][S]c1ccccc1C(=O)O	HDAC3 inhib 56
C1CCC(NC2CCCCC2)CC1	LANA-H2B inh 141
CC(C)C[C@H]1C(=O)N2CCCC2[C@]2(O)O[C@](NC(=O)[C@@H]3C=C4c5cccc6[nH]cc(c56)CC4N(C)C3)(C(C)C)C(=O)N12 (stereo partly specified)	LANA-H2B inh 21!
COC(=O)C1=C(c2ccc(OC(F)(F)F)cc2)C[C@@H]2CC[C@H]1N2C(=O)NCc1cc(C)oc1C(F)(F)F	none
Clc1ccccc1CN1CCN(c2cccc3[nH]ccc23)CC1	none
C=CC1CN2CCC1CC2[C@@H](OC(=O)c1ccc(OC)cc1)c1ccnc2ccccc12 (stereo partly specified)	LANA-H2B inh 32
Cc1cc(C)[n+](C2C3CC4CC(C3)CC2C4)o1 (stereo unspecified)	none
Nc1cc(Cl)cc(C(=O)O)c1Cl	LANA-H2B inh 38
Cn1cc(C=C(C#N)C#N)c2ccccc21	LANA-H2B inh active
Cc1c(C)c2ccc(OCC(=O)N3C[C@H]4C[C@@H](C3)c3cccc(=O)n3C4)cc2oc1=O	none
N#Cc1ccc(Cn2cc(C=O)c3ccccc32)cc1	none
